The values that follow come from PubChem BioAssay.

Activity calls are given as the source filed them.

Experiment [1] deals with Human papillomavirus type 1a protein E7 (residues 44-93). As to the kind of experiment: small molecules binding HPV E7 44-93 – biochemical, small-molecule microarray, residues 44-93, 635 nm fluorescence, primary screen (AID 1108).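 Further: E7 fragment applied at 1 µg/mL in TBST for 1 h at 4 C; score combines spot fluorescence with its signal to noise ratio.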 The conditions noted are these: fluorescence 635 nm, higher = more signal.
Experiment [2] can be described thus: hepatitis C replication reporter changes, two-sided – Huh7 cells, luciferase reporter, HCV replication inhibitor project, primary screen (AID 1109).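 Further: huh7 hepatoma cells harbouring a luciferase neomycin HCV replicon reporter; luciferase luminescence as measure of HCV replicon replication; test concentration not given here.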 The conditions noted are these: Huh7 HCV replicon luciferase reporter, 48 h; higher = more signal. For orientation: A reporter such as luciferase makes a cellular process visible.
Experiment [3] deals with Left-right determination factor 2 (Homo sapiens) (UniProt O00292). As to the kind of experiment: small molecules binding LEFTY2 protein – biochemical, small-molecule microarray, 635 nm fluorescence scan, primary screen (AID 1110). The settings on record: higher = more signal.
Experiment [4] concerns the target Calmodulin-1 (Homo sapiens) (UniProt P0DP23). As to the kind of experiment: small molecules binding calmodulin-1 with EGTA – biochemical, small-molecule microarray, Cy5-labelled CALM1, profiling panel (AID 1111).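 Further: labelled calmodulin applied in Tris saline Tween buffer holding calcium plus EGTA and DTT.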 The settings on record: Cy5-CALM1 binding fluorescence, higher = more signal.
The target is the same in experiment [5]. Description: small molecules binding Ca-loaded calmodulin-1 – biochemical, small-molecule microarray, Cy5-labelled CALM1, plus calcium, artefact control for SMM control-protein annotation, profiling panel (AID 1112).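 Further: score merges spot fluorescence with signal to noise from triplicate slides.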 The conditions noted are these: Cy5-CALM1 binding fluorescence, higher = more signal.
A short description of experiment [6]: probe aWnt5a binding to arrayed compounds – biochemical, biotinylated probe, 635/667 nm fluorescence, primary screen (AID 1113).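 Further: score merges 667 nm fluorescence intensity with signal-to-noise per printed feature.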 The conditions noted are these: small-molecule microarray, higher = more signal.
A short description of experiment [7]: probe aShh binding to arrayed compounds – biochemical, biotinylated probe, 635/667 nm fluorescence, primary screen (AID 1114).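 Further: probe is biotin-labelled aShh protein from a stem cell growth factor screen; measures binding of labelled protein to compounds printed on the slide; score merges feature fluorescence at 667 nm with signal-to-noise.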 The conditions noted are these: small-molecule microarray, higher = more signal.
Experiment [8] can be described thus: probe aNog binding to arrayed compounds – biochemical, biotinylated probe, 635/667 nm fluorescence, primary screen (AID 1115).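 Further: probe is biotinylated aNog protein used at 0.15 µg/mL for 1 h at 4 C; z-score combines 667 nm fluorescence of each spot with its signal to noise.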 The conditions noted are these: small-molecule microarray, higher = more signal.
In experiment [9] the target is Torsin-1A-interacting protein 1 (Homo sapiens) (UniProt Q5JTV8). Description: compound microarray binding of lysate hLAP1 – cell lysate, small-molecule microarray, COS7 lysate, 635/667 nm fluorescence, primary screen (AID 1116). The settings on record: 635 nm fluorescence, higher = more signal.
For experiment [10], the target named is Alpha-bungarotoxin (Bungarus multicinctus) (UniProt P60615). As to the kind of experiment: compounds binding labelled alpha-BTX control protein – biochemical, small-molecule microarray, Alexa647 label, 635/667 nm fluorescence, artefact control for SMM control protein annotation, profiling panel (AID 1117). The settings on record: alpha-BTX-A647 binding fluorescence, higher = more signal.

The next experiment concerns the target Albumin (Bos taurus) (UniProt P02769). Description: compounds binding labelled BSA control protein – biochemical, small-molecule microarray, Alexa647 label, 635/667 nm fluorescence, artefact control for SMM control protein annotation, profiling panel (AID 1118).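 Further: score merges 667 nm emission intensity and signal-to-noise per printed compound spot.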 The settings on record: BSA-A647 binding, fluorescence 635 nm, higher = more signal.
The nature of experiment [11]: probe aXIP binding to arrayed compounds – biochemical, NeuroSMM set, 635/667 nm fluorescence, primary screen (AID 1119).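 Further: probe is the protein aXip251-270 applied at 1 µg/mL to compound-printed slides; binding of probe to printed compounds measured as 667 nm fluorescence plus signal to noise.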 The conditions noted are these: small-molecule microarray, higher = more signal, called active from +8 up or from −8 down.
Experiment [12] in a line: probe aNOTCH3 binding on compound microarray – biochemical, small-molecule microarray, 635/667 nm fluorescence, primary screen (AID 1120).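 Further: probe is a biotin-tagged antibody raised against NOTCH3 rather than NOTCH3 protein; score merges spot fluorescence near 667 nm with spot signal to noise.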 The settings on record: higher = more signal.
Experiment [13] in a line: probe aNOTCH2 binding on compound microarray – biochemical, small-molecule microarray, 635/667 nm fluorescence, primary screen (AID 1121).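 Further: score merges feature fluorescence read at 667 nm with its signal to noise.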 The conditions noted are these: higher = more signal.
For experiment [14], the target named is Carbonic anhydrase 2 (Homo sapiens) (UniProt P00918). As to the kind of experiment: compounds binding carbonic anhydrase 2 – biochemical, small-molecule microarray, Alexa647-labelled CAII, profiling panel (AID 1122). The settings on record: CAII-A647 binding fluorescence, higher = more signal.
The nature of experiment [15]: COS7 lysate on small-molecule microarray, probe aHis, 635 nm (AID 1123).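 Further: z-score combines 667nm fluorescence intensity with signal-to-noise per printed compound spot.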 The settings on record: COS7 cell lysate, fluorescence, higher = more signal.
Experiment [16] in a line: probe aLAP1 signal on lysate-treated microarray – cell lysate, small-molecule microarray, COS7 lysate, primary screen (AID 1124).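 Further: lysate comes from COS7 cells expressing LAP1 and is applied at 0.3 µg/mL; score merges spot fluorescence near 667 nm with signal-to-noise over triplicate slides.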 The conditions noted are these: probe aLAP1, fluorescence, higher = more signal.
The subject of the next experiment is Sam68 (KHDRBS1). Description: compounds binding KHDRBS1 protein – biochemical, small-molecule microarray, 635 nm fluorescence, primary screen (AID 1125).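 Further: score merges 667 nm channel intensity with signal to noise over triplicate slides.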 The conditions noted are these: higher = more signal.
Experiment [17] deals with Chordin-like protein 2 (CHRDL2). As to the kind of experiment: compounds binding chordin-like 2 – biochemical, small-molecule microarray, 635 nm fluorescence, primary screen (AID 1126).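 Further: printed compound slides probed with Chrdl2 protein at 4 µg/mL for 1 h at 4 C; score merges 667 nm emission intensity with signal to noise over three replicate slides.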 The settings on record: fluorescence 635 nm, higher = more signal.
Experiment [18] deals with Concanavalin-A (Canavalia ensiformis) (UniProt P02866). Description: compounds binding concanavalin A lectin – biochemical, small-molecule microarray, Alexa647 label, 635 nm, artefact control for SMM control protein annotation, primary screen (AID 1127).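 Further: z combines 667 nm emission intensity with signal-to-noise across three replicate slides.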 The settings on record: ConA-A647 binding fluorescence, higher = more signal.
Concanavalin-A (Canavalia ensiformis), sequence (P02866 whole entry, looked up): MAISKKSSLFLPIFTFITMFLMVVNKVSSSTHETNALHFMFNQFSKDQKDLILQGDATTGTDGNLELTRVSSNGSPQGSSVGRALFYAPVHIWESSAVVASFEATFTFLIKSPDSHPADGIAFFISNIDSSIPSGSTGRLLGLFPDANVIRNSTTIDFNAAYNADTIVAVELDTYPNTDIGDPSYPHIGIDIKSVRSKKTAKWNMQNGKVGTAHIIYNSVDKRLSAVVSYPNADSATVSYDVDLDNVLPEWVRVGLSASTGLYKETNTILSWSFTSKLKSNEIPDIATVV

Left-right determination factor 2 (Homo sapiens), sequence (O00292 whole entry, looked up): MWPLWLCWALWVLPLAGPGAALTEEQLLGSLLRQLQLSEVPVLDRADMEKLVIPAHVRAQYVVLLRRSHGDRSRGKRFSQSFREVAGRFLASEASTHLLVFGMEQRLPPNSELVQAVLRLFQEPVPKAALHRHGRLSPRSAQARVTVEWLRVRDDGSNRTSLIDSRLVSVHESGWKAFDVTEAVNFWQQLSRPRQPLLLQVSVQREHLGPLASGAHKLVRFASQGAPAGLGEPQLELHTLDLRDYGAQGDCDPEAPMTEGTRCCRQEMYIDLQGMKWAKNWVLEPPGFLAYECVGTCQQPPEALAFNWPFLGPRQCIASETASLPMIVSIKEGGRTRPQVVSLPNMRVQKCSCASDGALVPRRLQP
Torsin-1A-interacting protein 1 (Homo sapiens), sequence (Q5JTV8 whole entry, looked up): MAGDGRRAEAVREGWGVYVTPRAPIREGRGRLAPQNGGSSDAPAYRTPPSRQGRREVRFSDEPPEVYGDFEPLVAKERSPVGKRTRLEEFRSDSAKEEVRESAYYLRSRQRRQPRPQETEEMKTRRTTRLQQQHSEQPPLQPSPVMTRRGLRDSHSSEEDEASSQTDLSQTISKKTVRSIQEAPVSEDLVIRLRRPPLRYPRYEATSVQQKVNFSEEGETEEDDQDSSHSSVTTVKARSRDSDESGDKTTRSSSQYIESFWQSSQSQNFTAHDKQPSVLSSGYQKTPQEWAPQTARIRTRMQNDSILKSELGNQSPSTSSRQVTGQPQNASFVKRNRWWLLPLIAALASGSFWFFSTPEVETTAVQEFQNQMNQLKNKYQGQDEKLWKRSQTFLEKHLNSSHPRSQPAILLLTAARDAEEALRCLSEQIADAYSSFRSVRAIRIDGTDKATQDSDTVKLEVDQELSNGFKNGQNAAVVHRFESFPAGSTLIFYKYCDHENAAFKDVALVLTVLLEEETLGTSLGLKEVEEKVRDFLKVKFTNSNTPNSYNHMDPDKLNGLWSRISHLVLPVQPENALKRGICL
Albumin (Bos taurus), sequence (P02769 whole entry, looked up): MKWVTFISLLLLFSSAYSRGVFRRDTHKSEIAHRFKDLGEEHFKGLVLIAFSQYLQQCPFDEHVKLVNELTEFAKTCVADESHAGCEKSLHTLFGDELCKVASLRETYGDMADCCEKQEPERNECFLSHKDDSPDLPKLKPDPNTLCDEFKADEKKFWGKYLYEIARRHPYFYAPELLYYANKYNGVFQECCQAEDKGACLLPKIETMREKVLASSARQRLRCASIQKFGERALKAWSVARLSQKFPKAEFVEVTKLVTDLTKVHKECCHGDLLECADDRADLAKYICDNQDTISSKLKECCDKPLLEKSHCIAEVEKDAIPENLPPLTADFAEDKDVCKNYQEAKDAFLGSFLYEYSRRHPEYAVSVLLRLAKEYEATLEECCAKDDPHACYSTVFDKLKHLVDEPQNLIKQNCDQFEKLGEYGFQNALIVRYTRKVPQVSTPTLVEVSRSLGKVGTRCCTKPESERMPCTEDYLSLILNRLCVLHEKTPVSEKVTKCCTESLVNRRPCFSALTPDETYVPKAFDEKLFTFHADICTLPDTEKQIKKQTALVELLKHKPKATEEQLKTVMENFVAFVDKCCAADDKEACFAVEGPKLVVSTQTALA
Alpha-bungarotoxin (Bungarus multicinctus), sequence (P60615 whole entry, looked up): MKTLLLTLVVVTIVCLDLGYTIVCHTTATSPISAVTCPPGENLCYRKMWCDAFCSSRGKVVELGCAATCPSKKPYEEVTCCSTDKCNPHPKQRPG

As to `COc1ccc([Si](C)(C)[C@H]2[C@H](CCn3cc([C@H](O)c4ccccc4)nn3)O[C@@]3(C(=O)N(c4ccccc4)c4ccccc43)[C@@H]2C)cc1`, the composite z-score in [1] was 0.323; in [3] it was -0.202; in [4], -0.0353; in experiment [5], 0.82; in [6], -0.1; in experiment [7], -0.2. Besides, the composite z-score in [8] is -0.143; in experiment [9], -0.179; in [10] it was 0.0509; with Albumin (Bos taurus), 0.121; in experiment [12] it was -0.0879; in [13], -0.156. The composite z-score is -0.102 in experiment [14]; -0.337 in experiment [15]; -0.075 in experiment [16]; 0.0941 in the experiment with Sam68 (KHDRBS1); -0.201 in experiment [17]; 0.173 in [18]. This molecule also showed a z-score in experiment [2] of -2.91. The composite Z-score in [11] is -0.112 (inactive).
In the case of `NC(=O)NCC#Cc1ccc2c(c1)[C@]1(C(=O)N2)[C@H](C(=O)Nc2nc3ccccc3s2)[C@H]2C(=O)O[C@H](c3ccccc3)[C@H](c3ccccc3)N2[C@@H]1c1ccc(OCCO)cc1`, the composite z-score in experiment [1] was 0.537; in experiment [3], -0.828; in [4], 0.84; in experiment [5], 0.417; in experiment [6] it was 0.0108; in experiment [7] it was -0.151. The composite z-score in experiment [8] is -0.464; in [9] it was 0.281; in [10] it was 0.9; with Albumin (Bos taurus) it was 0.0054; in [12], -0.0956; in experiment [13] it was -0.238. In addition, the composite z-score is 0.136 in [14]; 0.408 in experiment [15]; 0.109 in [16]; -0.137 with Sam68 (KHDRBS1); -0.258 in [17]; 0.318 in experiment [18]. Also, in [2], the z-score was -0.942. Besides, the composite Z-score in [11] is 0.367 (inactive).
For the molecule `Cc1c(-c2ccc(-c3ccc(Cl)c(Cl)c3)o2)nc(-c2ccccc2)c2c1CO[Si]2(C(C)C)C(C)C`, the composite z-score is 0.296 in [1]; -0.487 in experiment [3]; -0.179 in experiment [4]; -0.0727 in experiment [5]; -0.113 in [6]; 0.0326 in experiment [7]. In addition, the composite z-score is -0.103 in [8]; 0.125 in experiment [9]; -0.0982 in experiment [10]; 0.734 in the experiment with Albumin (Bos taurus); -0.122 in experiment [12]; -0.148 in experiment [13]. In addition, the composite z-score is 0.181 in [14]; 0.356 in experiment [15]; -0.213 in experiment [16]; 0.295 with Sam68 (KHDRBS1); -0.18 in experiment [17]; 0.248 in experiment [18]. The molecule further showed a z-score in experiment [2] of -0.403. In experiment [11], the composite Z-score was -0.0877 (inactive).
On to `CC(C)CNC(=O)[C@@H]1c2ccccc2C(=O)N(Cc2ccccc2)[C@H]1c1ccc(CO)cc1`, for which the composite z-score in experiment [1] was 0.93; in experiment [3], -1.35; in experiment [4] it was -0.148; in experiment [5], -0.202; in experiment [6] it was -0.253; in [7], -0.1. For the same molecule, the composite z-score in experiment [8] was 0.127; in experiment [9], 0.936; in [10], -0.865; in the experiment with Albumin (Bos taurus), -0.159; in experiment [12] it was -0.394; in [13] it was -0.122. The composite z-score in experiment [14] is 0.83; in [15], 1.63; in experiment [16] it was 1.35; in the experiment with Sam68 (KHDRBS1), 0.293; in experiment [17], -1.1; in [18] it was -0.102. The same molecule displayed a z-score in experiment [2] of 0.372. Also, the composite Z-score in experiment [11] is -0.318 (inactive).
On to `CC(=O)n1cc(C(O)C2C=CC3C(=O)N(c4ccccc4)C(=O)C3N2Nc2ccccc2F)c2ccccc21` (stereo not given), for which the composite z-score is 1.13 in [1]; -0.747 in experiment [3]; 1.64 in [4]; -0.494 in experiment [5]; -0.0566 in [6]; 0.0723 in experiment [7]. Also, the composite z-score in experiment [8] is -0.305; in experiment [9] it was 0.488; in experiment [10], 0.403; in the experiment with Albumin (Bos taurus), 0.332; in experiment [12] it was -0.189; in experiment [13], -0.162. Also, the composite z-score was 0.754 in experiment [14]; 1.84 in [15]; 0.386 in [16]; 0.505 with Sam68 (KHDRBS1); -0.997 in experiment [17]; 0.76 in experiment [18]. The molecule also returned a z-score in experiment [2] of -0.159. Further, in experiment [11], the composite Z-score is 0.169 (inactive).
`O=C1c2ccccc2[C@@]2(Cc3ccccc3N(Cc3ccccc3)C2=O)[C@H](c2ccc(CO)cc2)N1Cc1ccccc1`: the composite z-score in experiment [1] was 0.145; in [3], -1.09; in experiment [4] it was -0.73; in experiment [5], 0.242; in experiment [6] it was -0.236; in experiment [7] it was -0.153. Moreover, the composite z-score in experiment [8] was -0.36; in experiment [9], -0.516; in experiment [10] it was -0.114; in the experiment with Albumin (Bos taurus), -0.819; in [12], -0.132; in [13], -0.125. Also, the composite z-score is 0.19 in experiment [14]; -0.137 in experiment [15]; 0.407 in experiment [16]; -0.42 in the experiment on Sam68 (KHDRBS1); -0.845 in experiment [17]; -0.571 in experiment [18]. Further, the z-score in experiment [2] is -0.173. In [11], the composite Z-score is 0.225 (inactive).
